The full data set covers some 8,800 targets. This sample favours those with a hit. About 0.5% of all pairs of compound and target were hits. A number with no mark means an inactive call.
Assays:
Assay in all cases: log2 fold change, soluble protein after heating vs DMSO (PISA); higher = thermal stabilisation; K562 lysate, 10 uM; active = over 0.2 and 3.5 SD of the protein, either way, in both replicates (recomputed)
[1] = compound: CCCS(=O)(=O)Nc1ccc(F)c(C(=O)c2c[nH]c3ncc(-c4ccc(Cl)cc4)cc23)c1F [vemurafenib]
How it was run: (§1)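 Soluble protein was defined as the supernatant remaining after 21,000xg for 90 min, following pooling of heated aliquots and adjustment to 0.5% NP-40 at 4°C. Before that, crude K562 extract at 1 mg/mL protein in PBS pH 7.4 with 1 mM MgCl2 was treated with 10 μM compound for 30 min and heated for 3 min across 48°C-58°C. Quantification used TMTpro 16plex LC-MS/MS with channel sums equalised, and values are log-two fold changes in thermal stability relative to solvent controls from duplicates.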

[2] = compound: CCCS(=O)(=O)Nc1ccc(F)c(C(=O)c2c[nH]c3ncc(Cl)cc23)c1F
How it was run: as §1

[3] = compound: CCN(CCCOc1ccc2c(Nc3cc(CC(=O)Nc4cccc(F)c4)[nH]n3)ncnc2c1)CCOP(=O)(O)O [barasertib]
How it was run: as §1

[4] = compound: CC[C@@H]1C(=O)N(C)c2cnc(Nc3ccc(C(=O)NC4CCN(C)CC4)cc3OC)nc2N1C1CCCC1
How it was run: as §1

[5] = compound: CC[C@@H]1C(=O)N(C)c2cnc(Nc3ccc(C(=O)N[C@H]4CC[C@H](N5CCN(CC6CC6)CC5)CC4)cc3OC)nc2N1C(C)C [volasertib]
How it was run: as §1

[6] = compound: CCn1c(C(=O)N(C2CC2)C2CC2)cc2c3c(ncn3C)c(Nc3cc(C)n(C)n3)nc21
How it was run: as §1

[7] = compound: CCn1cc(-c2ccnc3[nH]c(-c4cccc(CN(C)C)c4)cc23)c(-c2ccc(NC(=O)N(C)C)cc2)n1
How it was run: as §1

[8] = compound: CN1CCC(CNc2ccc3ncc(-c4cccc(OC(F)(F)F)c4)n3n2)CC1
How it was run: as §1

[9] = compound: CN1CCN(CCOc2cc(OC3CCOCC3)c3c(Nc4c(Cl)ccc5c4OCO5)ncnc3c2)CC1 [saracatinib]
How it was run: as §1

[10] = compound: CN1CCN(c2nc(C3=C(c4c[nH]c5ccccc45)C(=O)NC3=O)c3ccccc3n2)CC1 [sotrastaurin]
How it was run: as §1

[11] = compound: CN1CC[C@H](c2c(O)cc(O)c3c(=O)cc(-c4ccccc4Cl)oc23)[C@H](O)C1 [alvocidib]
How it was run: as §1

[12] = compound: CN1CCc2c(c3ccccc3n2Cc2ccc(C(=O)NO)cc2)C1 [Tubastatin A]
How it was run: as §1

[13] = compound: CNC(=O)C1=CC=CC=C1NC2=NC(=NC=C2Cl)NC3=C(C=C(C=C3)N4CCOCC4)OC
How it was run: as §1

[14] = compound: CNC(=O)c1ccc(Nc2ncc(C(F)(F)F)c(NCc3nccnc3N(C)S(C)(=O)=O)n2)cc1 [defactinib]
How it was run: as §1

[15] = compound: CNc1nc(-c2ccc3c(N)n[nH]c3c2)cc(N2C[C@@H](C(=O)NC3CCCCC3)CC[C@H]2C)n1
How it was run: as §1

[16] = compound: COC(=O)N[C@@H](C)CNc1nccc(-c2cn(C(C)C)nc2-c2cc(Cl)cc(NS(C)(=O)=O)c2F)n1 [encorafenib]
How it was run: as §1

[17] = compound: COC(=O)[C@H](CCSC)NC(=O)C1=C(C=C(C=C1)NC[C@H](CS)N)C2=CC=CC=C2
How it was run: as §1

[18] = compound: COc1cc(Nc2ncc3c(n2)-c2ccc(Cl)cc2C(c2c(F)cccc2OC)=NC3)ccc1C(=O)O [alisertib]
How it was run: as §1

[19] = compound: COc1cc2nc(-c3cc(F)ccc3O)nc(N[C@@H]3CNC[C@H]3C(C)(C)O)c2cc1OC
How it was run: as §1

[20] = compound: COc1cc2ncnc(Nc3ccc(F)c(Cl)c3)c2cc1OCCCN1CCOCC1 [gefitinib]
How it was run: as §1

Sequence of UniProt Q9NPA8 (Q9NPA8 whole entry, looked up): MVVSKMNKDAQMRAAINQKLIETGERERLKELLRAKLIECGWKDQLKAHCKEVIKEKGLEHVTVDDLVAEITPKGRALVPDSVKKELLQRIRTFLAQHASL
Sequence of UniProt Q96L91 (Q96L91 whole entry, looked up): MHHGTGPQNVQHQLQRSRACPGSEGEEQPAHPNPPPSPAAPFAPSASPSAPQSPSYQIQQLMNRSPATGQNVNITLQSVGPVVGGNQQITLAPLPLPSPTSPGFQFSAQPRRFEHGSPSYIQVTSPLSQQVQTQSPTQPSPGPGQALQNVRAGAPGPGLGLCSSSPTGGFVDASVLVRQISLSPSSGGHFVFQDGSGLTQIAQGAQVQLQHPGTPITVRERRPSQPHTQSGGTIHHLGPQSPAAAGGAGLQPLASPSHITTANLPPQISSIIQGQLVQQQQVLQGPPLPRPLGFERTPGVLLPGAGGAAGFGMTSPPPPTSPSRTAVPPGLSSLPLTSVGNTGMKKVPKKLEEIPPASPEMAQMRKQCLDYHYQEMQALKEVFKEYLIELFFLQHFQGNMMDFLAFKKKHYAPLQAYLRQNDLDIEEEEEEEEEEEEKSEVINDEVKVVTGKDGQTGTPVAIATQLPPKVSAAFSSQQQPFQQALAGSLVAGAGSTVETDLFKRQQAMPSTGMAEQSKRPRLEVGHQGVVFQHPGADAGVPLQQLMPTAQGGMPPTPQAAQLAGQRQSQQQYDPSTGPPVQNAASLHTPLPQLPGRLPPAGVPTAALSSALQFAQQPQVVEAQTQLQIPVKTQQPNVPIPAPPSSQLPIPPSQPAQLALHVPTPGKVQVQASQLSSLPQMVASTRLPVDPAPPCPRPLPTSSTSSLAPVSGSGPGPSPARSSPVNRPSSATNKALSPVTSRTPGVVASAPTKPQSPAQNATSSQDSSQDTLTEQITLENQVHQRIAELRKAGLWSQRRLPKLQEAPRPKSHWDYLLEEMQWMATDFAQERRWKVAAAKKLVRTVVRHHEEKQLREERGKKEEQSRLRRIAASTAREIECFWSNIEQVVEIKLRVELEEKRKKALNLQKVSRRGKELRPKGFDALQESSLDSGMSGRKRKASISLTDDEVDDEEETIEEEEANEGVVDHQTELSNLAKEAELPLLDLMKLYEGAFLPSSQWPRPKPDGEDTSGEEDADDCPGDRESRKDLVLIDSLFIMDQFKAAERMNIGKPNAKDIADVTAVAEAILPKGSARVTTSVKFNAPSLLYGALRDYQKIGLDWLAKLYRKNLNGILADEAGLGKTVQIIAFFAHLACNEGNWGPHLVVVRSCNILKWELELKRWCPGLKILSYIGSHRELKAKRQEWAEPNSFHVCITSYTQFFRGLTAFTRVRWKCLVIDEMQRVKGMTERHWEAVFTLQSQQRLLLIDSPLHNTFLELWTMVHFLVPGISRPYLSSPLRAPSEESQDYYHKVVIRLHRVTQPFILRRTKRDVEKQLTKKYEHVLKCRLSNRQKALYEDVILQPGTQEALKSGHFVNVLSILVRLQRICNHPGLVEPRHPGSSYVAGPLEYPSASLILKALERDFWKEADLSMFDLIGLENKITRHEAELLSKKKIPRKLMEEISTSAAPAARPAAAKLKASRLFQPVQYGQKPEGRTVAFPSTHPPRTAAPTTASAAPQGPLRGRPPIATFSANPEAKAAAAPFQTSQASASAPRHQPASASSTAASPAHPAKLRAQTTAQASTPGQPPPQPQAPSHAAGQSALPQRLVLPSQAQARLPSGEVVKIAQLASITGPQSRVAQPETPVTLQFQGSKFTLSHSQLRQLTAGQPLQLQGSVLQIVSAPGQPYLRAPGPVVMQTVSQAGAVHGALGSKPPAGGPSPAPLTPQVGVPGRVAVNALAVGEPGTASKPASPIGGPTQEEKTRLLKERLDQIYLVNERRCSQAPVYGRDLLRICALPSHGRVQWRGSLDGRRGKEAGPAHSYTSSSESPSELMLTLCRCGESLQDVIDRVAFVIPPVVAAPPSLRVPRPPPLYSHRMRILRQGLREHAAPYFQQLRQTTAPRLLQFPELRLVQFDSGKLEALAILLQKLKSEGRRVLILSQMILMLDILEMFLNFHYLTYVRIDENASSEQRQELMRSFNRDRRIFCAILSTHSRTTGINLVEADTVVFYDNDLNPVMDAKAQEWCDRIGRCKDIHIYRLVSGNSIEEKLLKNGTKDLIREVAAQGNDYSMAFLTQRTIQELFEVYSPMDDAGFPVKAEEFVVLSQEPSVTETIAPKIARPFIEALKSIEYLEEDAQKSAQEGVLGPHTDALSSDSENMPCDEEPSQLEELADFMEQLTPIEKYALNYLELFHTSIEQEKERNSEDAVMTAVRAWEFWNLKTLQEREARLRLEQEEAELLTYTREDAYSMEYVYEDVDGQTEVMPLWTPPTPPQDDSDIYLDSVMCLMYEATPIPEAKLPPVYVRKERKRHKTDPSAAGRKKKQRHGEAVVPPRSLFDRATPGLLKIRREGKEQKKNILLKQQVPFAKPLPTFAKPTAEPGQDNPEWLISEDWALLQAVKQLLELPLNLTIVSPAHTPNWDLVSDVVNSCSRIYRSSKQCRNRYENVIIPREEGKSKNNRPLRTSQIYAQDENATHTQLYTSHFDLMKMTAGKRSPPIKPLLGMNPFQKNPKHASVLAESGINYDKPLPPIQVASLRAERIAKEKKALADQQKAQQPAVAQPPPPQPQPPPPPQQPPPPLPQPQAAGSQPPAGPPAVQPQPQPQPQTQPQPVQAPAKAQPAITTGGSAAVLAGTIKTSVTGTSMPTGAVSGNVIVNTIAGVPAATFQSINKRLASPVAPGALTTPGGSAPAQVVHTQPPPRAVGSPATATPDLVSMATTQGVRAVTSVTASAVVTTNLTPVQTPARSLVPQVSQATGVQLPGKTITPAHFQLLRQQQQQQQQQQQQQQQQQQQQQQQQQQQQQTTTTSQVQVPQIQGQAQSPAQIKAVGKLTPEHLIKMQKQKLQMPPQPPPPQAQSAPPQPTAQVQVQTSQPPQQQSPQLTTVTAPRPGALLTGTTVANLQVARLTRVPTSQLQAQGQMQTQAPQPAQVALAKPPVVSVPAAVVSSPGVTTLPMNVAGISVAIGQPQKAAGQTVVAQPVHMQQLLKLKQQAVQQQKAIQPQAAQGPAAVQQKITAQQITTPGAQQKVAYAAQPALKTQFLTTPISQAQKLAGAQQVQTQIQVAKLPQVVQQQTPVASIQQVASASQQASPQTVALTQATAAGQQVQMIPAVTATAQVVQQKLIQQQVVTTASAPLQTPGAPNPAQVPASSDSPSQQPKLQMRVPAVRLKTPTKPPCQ
Sequence of UniProt Q13011 (Q13011 whole entry, looked up): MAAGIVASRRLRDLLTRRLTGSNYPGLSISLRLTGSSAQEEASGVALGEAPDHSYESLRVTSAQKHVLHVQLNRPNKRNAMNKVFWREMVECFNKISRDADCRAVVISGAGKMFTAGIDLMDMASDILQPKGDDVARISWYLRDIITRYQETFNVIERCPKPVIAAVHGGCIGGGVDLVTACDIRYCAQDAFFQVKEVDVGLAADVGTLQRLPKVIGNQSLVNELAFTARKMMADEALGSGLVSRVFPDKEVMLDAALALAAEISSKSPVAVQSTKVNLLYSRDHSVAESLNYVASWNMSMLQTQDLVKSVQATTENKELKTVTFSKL
Sequence of UniProt Q5VTE0 (Q5VTE0 whole entry, looked up): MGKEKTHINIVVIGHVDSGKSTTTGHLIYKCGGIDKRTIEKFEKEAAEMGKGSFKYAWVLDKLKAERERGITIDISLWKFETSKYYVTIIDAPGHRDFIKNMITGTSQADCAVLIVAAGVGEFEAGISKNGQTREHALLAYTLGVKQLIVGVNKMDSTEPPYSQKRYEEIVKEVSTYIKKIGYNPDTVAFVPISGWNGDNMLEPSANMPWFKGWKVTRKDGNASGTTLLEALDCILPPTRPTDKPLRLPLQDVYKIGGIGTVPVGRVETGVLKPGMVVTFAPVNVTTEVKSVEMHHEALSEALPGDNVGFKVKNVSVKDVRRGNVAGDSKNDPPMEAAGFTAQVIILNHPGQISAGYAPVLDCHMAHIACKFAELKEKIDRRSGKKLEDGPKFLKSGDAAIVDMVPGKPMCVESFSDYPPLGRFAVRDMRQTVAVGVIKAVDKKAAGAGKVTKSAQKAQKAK
Sequence of UniProt Q6PIW4 (Q6PIW4 whole entry, looked up): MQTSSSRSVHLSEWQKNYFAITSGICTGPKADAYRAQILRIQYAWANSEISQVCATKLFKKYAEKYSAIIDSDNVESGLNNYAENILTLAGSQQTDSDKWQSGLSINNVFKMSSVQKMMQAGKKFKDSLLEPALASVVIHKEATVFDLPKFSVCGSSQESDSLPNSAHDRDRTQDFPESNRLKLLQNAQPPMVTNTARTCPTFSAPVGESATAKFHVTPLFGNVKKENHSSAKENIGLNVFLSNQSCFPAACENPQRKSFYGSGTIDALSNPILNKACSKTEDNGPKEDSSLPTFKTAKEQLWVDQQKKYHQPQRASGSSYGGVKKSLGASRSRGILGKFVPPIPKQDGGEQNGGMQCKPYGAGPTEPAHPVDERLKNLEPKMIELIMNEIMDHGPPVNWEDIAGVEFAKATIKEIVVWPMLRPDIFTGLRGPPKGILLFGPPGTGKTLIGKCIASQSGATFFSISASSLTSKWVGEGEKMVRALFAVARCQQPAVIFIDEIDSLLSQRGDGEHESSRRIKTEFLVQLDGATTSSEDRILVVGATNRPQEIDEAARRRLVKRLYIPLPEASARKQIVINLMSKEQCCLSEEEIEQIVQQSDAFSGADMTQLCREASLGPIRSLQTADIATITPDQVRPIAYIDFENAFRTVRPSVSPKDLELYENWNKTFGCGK
Sequence of UniProt P02792 (P02792 whole entry, looked up): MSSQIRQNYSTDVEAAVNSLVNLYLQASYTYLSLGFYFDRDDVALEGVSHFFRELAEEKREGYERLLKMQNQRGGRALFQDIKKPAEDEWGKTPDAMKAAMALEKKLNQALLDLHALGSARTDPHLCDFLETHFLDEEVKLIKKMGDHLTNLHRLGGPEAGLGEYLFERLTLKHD

| Target | log2 fold change [1] | log2 fold change [2] | log2 fold change [3] | log2 fold change [4] | log2 fold change [5] | log2 fold change [6] | log2 fold change [7] | log2 fold change [8] | log2 fold change [9] | log2 fold change [10] | log2 fold change [11] | log2 fold change [12] | log2 fold change [13] | log2 fold change [14] | log2 fold change [15] | log2 fold change [16] | log2 fold change [17] | log2 fold change [18] | log2 fold change [19] | log2 fold change [20] |
| --- | --- | --- | --- | --- | --- | --- | --- | --- | --- | --- | --- | --- | --- | --- | --- | --- | --- | --- | --- | --- |
| EEF1A1P5 (UniProt Q5VTE0) | 0.022 | 0.002 | -0.017 | 0.004 | -0.022 | -0.031 | -0.105 | 0.073 | -0.021 | 0.025 | -0.022 | -0.065 | -0.021 | -0.015 | -0.218 | -0.027 | 0.127 | 0.023 | 0.009 | 0 |
| FTL (UniProt P02792) | -0.063 | 0.047 | -0.005 | 0.03 | 0.06 | -0.327 | -0.041 | 0.092 | 0.058 | 0.036 | 0.013 | 0.187 | -0.04 | 0.15 | -0.097 | 0.145 | -0.076 | 0.067 | 0.007 | -0.024 |
| FANCD2 isoform 1 (UniProt Q9BXW9) | 0.067 | 0.053 | 0.04 | 0.14 | -0.045 | 0.017 | -0.135 | 0.02 | 0.016 | -0.029 | 0 | -0.082 | -0.001 | -0.044 | 0.147 | -0.059 | 0.096 | 0.001 | 0.023 | 0.009 |
| ERCC4 (UniProt Q92889) | 0.071 | 0.01 | 0.163 | 0.144 | -0.006 | 0.004 | -0.078 | 0.114 | 0.016 | 0.047 | -0.268 | -0.021 | 0.058 | 0.101 | -0.029 | -0.065 | -0.001 | 0.047 | 0.024 | 0.044 |
| G6PD isoform 2 (UniProt P11413) | 0.003 | 0.008 | -0.029 | -0.02 | -0.061 | 0.016 | 0.063 | -0.04 | 0.032 | -0.017 | 0.029 | -0.068 | 0.013 | 0.031 | 0.009 | -0.025 | 0.145 | 0.021 | -0.017 | -0.023 |
| ECH1 (UniProt Q13011) | -0.003 | -0.025 | -0.008 | -0.019 | 0.041 | -0.007 | -0.07 | 0.348 (active) | -0.047 | 0.608 (active) | 0.017 | 0.309 (active) | -0.028 | 0.004 | -0.004 | -0.033 | -0.024 | -0.01 | 0.047 | -0.001 |
| EPB41, A0A2R8Y6D0 | -0.019 | -0.004 | 0.043 | -0.108 | 0.006 | -0.24 | -0.047 | 0.594 (active) | -0.082 | 0.044 | -0.015 | -0.033 | 0.114 | 0.098 | -0.178 | 0.029 | 0.052 | 0.165 | -0.014 | 0.407 |
| EP400 isoform 5 (UniProt Q96L91) | -0.021 | -0.007 | -0.015 | 0.044 | -0.042 | -0.023 | -0.007 | 0.011 | 0.01 | -0.012 | 0.015 | -0.022 | 0.037 | 0.01 | 0.035 | -0.028 | 0.068 | 0.004 | 0.023 | -0.055 |
| FPGT (UniProt O14772) | -0.008 | 0.011 | 0.048 | -0.064 | -0.018 | 0.008 | 0.415 (active) | -0.054 | 0.017 | -0.001 | 0.031 | -0.111 | -0.011 | 0.008 | -0.02 | 0.011 | 0.058 | 0.002 | 0.002 | 0.013 |
| EXOC5 (UniProt O00471) | 0.033 | 0.03 | 0.044 | -0.036 | -0.081 | 0.02 | 0.068 | -0.115 | 0.044 | 0.022 | 0.004 | -0.064 | -0.011 | 0.007 | -0.07 | 0.029 | -0.102 | 0.029 | -0.025 | 0.002 |
| ENY2 (UniProt Q9NPA8) | -0.057 | 0.016 | 0.072 | -0.036 | 0.033 | 0.048 | 0.886 (active) | -0.406 (active) | -0.003 | -0.003 | 0.351 (active) | -0.024 | 0.016 | 0.096 | -0.084 | 0.004 | -0.003 | 0.024 | -0.019 | -0.016 |
| FREM2 (UniProt Q5SZK8) | 0.003 | -0.082 | 0.136 | -0.072 | 0.026 | 0.014 | -0.366 | 0.151 | 0.051 | 0.056 | -0.114 | 0.068 | -0.034 | -0.005 | -0.038 | 0.031 | -0.022 | 0.098 | -0.013 | 0.164 |
| FIGNL1 (UniProt Q6PIW4) | -0.012 | 0.042 | 0.03 | -0.063 | -0.047 | 0.027 | -0.108 | 0.036 | 0.006 | -0.015 | -0.018 | -0.189 | 0.014 | 0.05 | -0.018 | 0.041 | 0.069 | -0.003 | 0.005 | 0.01 |
| DTWD1 (UniProt Q8N5C7) | 0.028 | 0.018 | -0.005 | 0.024 | -0.036 | 0.016 | -0.026 | -0.032 | -0.033 | 0.019 | 0.041 | -0.028 | 0.011 | -0.032 | 0.01 | -0.044 | -0.046 | 0 | 0.005 | -0.006 |
| DYNC1I2 isoform 5 (UniProt Q13409) | -0.015 | 0.013 | -0.03 | -0.012 | -0.013 | -0.016 | -0.017 | 0.017 | 0.003 | -0.034 | 0.002 | 0.007 | -0.021 | -0.011 | 0.012 | -0.007 | -0.012 | -0.011 | 0.004 | 0.006 |
| EPB41, A0A2R8Y783 | 0.129 | 0.063 | 0.112 | -0.141 | 0.057 | – | -0.136 | -0.048 | 0.075 | – | -0.248 | – | – | 0.05 | -0.13 | -0.523 | 0.118 | – | 0.029 | – |

Source: the supplement of paper PMC10849652
